Results published in PubChem BioAssay (EPA / NIEHS).
Several values for one entry are separate records, joined by “and”; a condition that tells them apart may be missing. Identical values can stand only once. Activity calls are given as the source filed them. How the source made its calls: active means hit-call score of the fitted dose curve at least 0.9, where 1 is the maximum; inactive means score below 0.9.

assay: ATG_NRF2_ARE_CIS: Attagene CIS-FACTORIAL HepG2 Assay for human Nuclear Factor Erythroid 2 Related Factor 2 (NFR2) response to Antioxidant Response Elements (ARE) (AID 2282992); conditions: HepG2 Attagene ARE/NRF2 reporter, transcription factor activity; actives raise or lower the signal
Outline: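 Endogenous transcription factor activity read out as reporter transcript levels (RT-PCR plus capillary electrophoresis, fluorescence) in transiently transfected HepG2 cells. Measured at 24 h after dosing; gain or loss of signal fitted versus DMSO.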

| SMILES | outcome | AC50 |
| --- | --- | --- |
| CCCCCCCC(=O)OC | inactive |  |
| CN(C)CCCN(C)CCCN(C)C | inactive |  |
| CCCCC(CC)COP(=O)(OCC(CC)CCCC)OCC(CC)CCCC (centres undefined) | inactive |  |
| CCC(C)N(C)C(=O)c1cc2ccccc2c(-c2ccccc2Cl)n1 (centres undefined) |  | 16.8 µM (active) |
| O=C(O)c1cccnc1 | inactive |  |
| CN(C)CCCN1c2ccccc2Sc2ccc(Cl)cc21 |  | 11.1 µM (active) |
| CCCCCCCCCCCCCCCCO | inactive |  |
| CCOCCOCCO | inactive |  |
| C=CCc1ccc(OC)c(OC)c1 | inactive |  |
| CC1(C)C(=O)NC(=O)N1CO | inactive |  |
| COC(=O)CCCC(=O)OC | inactive |  |
| CCCCC(CC)CO (centres undefined) | inactive |  |
| CO[C@@H]1COCC[C@@H]1N[C@@H]1CC[C@@](C(=O)N2CCc3ncc(C(F)(F)F)cc3C2)(C(C)C)C1 | inactive |  |
| CC(=O)OC1CC(C)OC(C)O1 (centres undefined) |  | 68.9 µM (active) |
| N[C@@H](Cc1c[nH]c2ccccc12)C(=O)O | inactive |  |
| Cc1ccc(C(C)(C)C)c(O)c1 |  | 65.3 µM (active) |
| c1ccc2occc2c1 | inactive |  |
| Cc1occc(=O)c1O | inactive |  |
| CN(C)C(=O)NC1(c2ccccc2)CCN(CCC[C@]2(c3ccc(Cl)c(Cl)c3)CCCN(C(=O)c3ccccc3)C2)CC1 |  | 1.64 µM (active) |
| CC(=O)S[C@H](C(=O)N[C@H]1Cc2ccccc2[C@H]2CCC[C@@H](C(=O)O)N2C1=O)C(C)C | inactive |  |
| COC(=O)CCC(=O)OC | inactive |  |
| CCCCCCC(C=O)=Cc1ccccc1 |  | 27.8 µM (active) and 41 µM (active) |
| NC=O | inactive |  |
| CCCCOC(=O)CCCCC(=O)OCCCC | inactive |  |
